We go through nine compounds from PubChem BioAssay (NCI).

SMILES strings stand for the structures. This is part of a sample that, as a whole, favours compounds with a hit. Of some 83,000 tested, about 20% had one in any assay.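 Treatment: one concentration, 48 hours, 96-well format. Scoring: percent growth, with anything below 10 considered active.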 Values without a mark were called inactive. Activity calls are given as the source filed them.

Test systems include SK-MEL-2 melanoma; EKVX NSCLC; SN12C renal; UO-31 renal; TK-10 renal; ACHN renal; CAKI-1 renal; A498 renal; CCRF-CEM leukemia; MOLT-4 leukemia; SR leukemia; OVCAR-8 ovarian; OVCAR-5 ovarian; OVCAR-4 ovarian; SK-OV-3 ovarian; IGROV1 ovarian; OVCAR-3 ovarian; HS 578T breast; NCI/ADR-RES ovarian; RPMI-8226 leukemia.
Holding throughout (assay): NCI-60 one-dose screen, 48 h (100 = growth as untreated, 0 = no growth, -100 = all killed)
Conditions in all cases: 10 µM unless noted

On to `CCCCCCCC/C=C/CCCCCCCC1=NC(C)(C)CN1C(C)C`, for which the growth in the test with SK-MEL-2 melanoma was -63.9% (active); with EKVX NSCLC, 10.6%; in the test on SN12C renal, 16.8%; in the test with UO-31 renal, -17.4% (active); in the test with TK-10 renal, -14.8% (active); with ACHN renal, -78.3% (active). In addition, the growth with CAKI-1 renal is 31.2%; in the test on A498 renal it was 65.7%; with CCRF-CEM leukemia, -43.4% (active); in the test on MOLT-4 leukemia it was -63.2% (active); in the test on SR leukemia, -46.7% (active); in the test on OVCAR-8 ovarian it was -20.8% (active). Moreover, the growth in the test on OVCAR-5 ovarian is 58.1%; in the test with OVCAR-4 ovarian, 18.9%; in the test with SK-OV-3 ovarian, 55.4%; in the test on IGROV1 ovarian, -29.9% (active); in the test with OVCAR-3 ovarian it was -55.7% (active); in the test with HS 578T breast, 6.92% (active). For the same compound, the growth with NCI/ADR-RES ovarian is -6.48% (active).
In the case of `CC(C)(C)OC[C@@H]1N=C(c2ccc(Br)cc2)Nc2nc3ccccn3c2C1=O`, the growth in the test on SK-MEL-2 melanoma was 49.2%; with EKVX NSCLC, 81.6%; in the test with SN12C renal, 84.1%; with UO-31 renal, 52.1%; with TK-10 renal, 95.1%; in the test with ACHN renal, 75.3%. Further, the growth with CAKI-1 renal was 64.2%; with A498 renal, 66.9%; with CCRF-CEM leukemia, 67.8%; in the test with MOLT-4 leukemia it was 53.7%; in the test on SR leukemia, 35.4%; with RPMI-8226 leukemia, 67.5%. For the same compound, the growth in the test with OVCAR-8 ovarian is 79.5%; in the test with OVCAR-4 ovarian, 82.3%; with SK-OV-3 ovarian, 64.3%; in the test on IGROV1 ovarian it was 40.7%; in the test with OVCAR-3 ovarian, 34.2%; in the test with HS 578T breast, 65.2%. Moreover, the growth in the test with NCI/ADR-RES ovarian was 39.7%.
`COc1ccc(NC(=O)Cn2c(=O)sc3c(-c4ccc(Cl)cc4)cc(-c4ccc(Cl)cc4)nc32)cc1`: the growth in the test with SK-MEL-2 melanoma was 107%; in the test on EKVX NSCLC it was 95.4%; in the test on SN12C renal it was 93.2%; in the test with UO-31 renal, 81.4%; in the test with TK-10 renal, 97.3%; in the test on ACHN renal it was 102%. The growth with CAKI-1 renal was 95.3%; in the test with A498 renal it was 129%; in the test with CCRF-CEM leukemia, 112%; in the test with MOLT-4 leukemia, 95%; in the test with SR leukemia, 63.3%; in the test on RPMI-8226 leukemia, 116%. Also, the growth with OVCAR-8 ovarian is 107%; in the test on OVCAR-4 ovarian, 98.3%; with SK-OV-3 ovarian, 102%; in the test on IGROV1 ovarian it was 92.3%; with OVCAR-3 ovarian it was 115%; in the test with HS 578T breast, 108%. For the same compound, the growth with NCI/ADR-RES ovarian was 89.2%.
Regarding `Clc1ccc(-c2cnc3c(-c4ccnc(N5CCNCC5)c4)cnn3c2)cc1`, the growth is -57.4% (active) in the test with SK-MEL-2 melanoma; 80.8% in the test on EKVX NSCLC; 10.9% in the test on SN12C renal; -42.6% (active) with UO-31 renal; 1.85% (active) in the test with TK-10 renal; -0.355% (active) with ACHN renal. The growth with CAKI-1 renal is -19.2% (active); with A498 renal, 92.2%; in the test on CCRF-CEM leukemia, 0.88% (active); in the test on MOLT-4 leukemia it was -5.54% (active); in the test with SR leukemia, -0.57% (active); in the test on RPMI-8226 leukemia, -39% (active). The growth in the test on OVCAR-8 ovarian was 1.08% (active); in the test with OVCAR-5 ovarian, -21.2% (active); in the test with SK-OV-3 ovarian, 85.2%; with OVCAR-3 ovarian it was -14.6% (active); in the test on HS 578T breast it was -32% (active); in the test on NCI/ADR-RES ovarian, -0.0998% (active).
In the case of `CC1(C)CC(=O)c2cc3c(N)c(C(=O)Nc4ccc(Cl)cc4)sc3nc2C1`, the growth in the test on SK-MEL-2 melanoma is 101%; in the test on EKVX NSCLC, 93.2%; with SN12C renal, 110%; with UO-31 renal it was 109%; in the test with TK-10 renal it was 95.2%; in the test on ACHN renal it was 117%. Also, the growth was 134% in the test on CAKI-1 renal; 75.6% in the test on A498 renal; 97.2% in the test on CCRF-CEM leukemia; 104% in the test on MOLT-4 leukemia; 113% in the test on SR leukemia; 103% with RPMI-8226 leukemia. The growth was 111% in the test on OVCAR-8 ovarian, 106% in the test with SK-OV-3 ovarian, 111% in the test on IGROV1 ovarian and 109% in the test on HS 578T breast.
For `CC(=O)NC1C(O[C@H]2C[C@H]3[C@@H]4CC=C5C[C@@H](O)CC[C@]5(C)[C@H]4CC[C@]3(C)[C@H]2[C@H](C)C(=O)CCC(C)C)OCC(O)C1O` (stereo partly specified), the growth in the test with SK-MEL-2 melanoma is -15.9% (active); with EKVX NSCLC, 46.3%; in the test on SN12C renal, 89.6%; in the test with UO-31 renal, 1.5% (active); with TK-10 renal, 60.4%; with ACHN renal, 44.3%. Besides, the growth is 30.2% in the test on CAKI-1 renal; -20.3% (active) in the test with A498 renal; 11.5% with CCRF-CEM leukemia; -8.22% (active) in the test with MOLT-4 leukemia; 18.7% in the test with SR leukemia; -9.81% (active) with RPMI-8226 leukemia. For the same compound, the growth in the test on OVCAR-8 ovarian is 66.3%; in the test with OVCAR-4 ovarian, 87.8%; in the test on SK-OV-3 ovarian it was 37.9%; in the test on IGROV1 ovarian it was 72%; in the test with OVCAR-3 ovarian, 72%; in the test with HS 578T breast it was 5.84% (active).
In the case of `CCCCSc1ncnc2c1ncn2C1CCCCO1` (stereo unspecified), the growth in the test on SK-MEL-2 melanoma was 104%; with EKVX NSCLC, 115%; with SN12C renal it was 103%; in the test on UO-31 renal, 91.2%; with TK-10 renal, 109%; in the test on ACHN renal, 110%. The growth in the test with CAKI-1 renal is 110%; in the test on A498 renal, 94.6%; with CCRF-CEM leukemia, 99.6%; in the test with MOLT-4 leukemia, 96.9%; with SR leukemia, 90.5%; in the test on OVCAR-8 ovarian, 105%. Further, the growth with OVCAR-5 ovarian was 99.1%; in the test with OVCAR-4 ovarian, 108%; with SK-OV-3 ovarian it was 106%; in the test on IGROV1 ovarian, 106%; in the test with OVCAR-3 ovarian, 109%; in the test on HS 578T breast it was 110%. For the same compound, the growth in the test with NCI/ADR-RES ovarian is 102%.
Regarding `Fc1ccc(-c2cnc3nonc3n2)c(F)c1`, the growth with SK-MEL-2 melanoma is 108%; in the test on EKVX NSCLC, 108%; in the test with SN12C renal, 107%; in the test on UO-31 renal, 89.1%; with TK-10 renal, 121%; in the test on ACHN renal it was 95.2%. In addition, the growth with CAKI-1 renal is 96.3%; with A498 renal, 80.9%; in the test on CCRF-CEM leukemia it was 46.1%; with MOLT-4 leukemia it was 77.6%; in the test on SR leukemia, 74.5%; in the test with OVCAR-8 ovarian it was 102%. The growth was 96.8% in the test on OVCAR-5 ovarian; 93.3% in the test with OVCAR-4 ovarian; 92.1% in the test on SK-OV-3 ovarian; 108% in the test on IGROV1 ovarian; 81.5% with OVCAR-3 ovarian; 98.1% in the test on HS 578T breast. Besides, the growth in the test on NCI/ADR-RES ovarian is 104%.
In the case of `Oc1c(C(Nc2ccccc2Br)c2ccccc2)ccc2cccnc12` (stereo unspecified), the growth in the test with SK-MEL-2 melanoma was 12.1%; in the test with EKVX NSCLC, 23.4%; in the test with SN12C renal, 24.7%; in the test with UO-31 renal, 16.8%; in the test on TK-10 renal it was 30.3%; in the test with ACHN renal, 13.5%. The growth is 13.2% in the test on CAKI-1 renal; 47.7% in the test with A498 renal; 17.3% with CCRF-CEM leukemia; 4.89% (active) in the test with MOLT-4 leukemia; 1.95% (active) with SR leukemia; 45.8% in the test with RPMI-8226 leukemia. Besides, the growth with OVCAR-8 ovarian is 23.5%; in the test with OVCAR-4 ovarian, 31.4%; in the test on SK-OV-3 ovarian it was 35.2%; in the test with IGROV1 ovarian, 20.1%; in the test with OVCAR-3 ovarian, 32.8%; in the test on HS 578T breast, 59.2%. Besides, the growth with NCI/ADR-RES ovarian was 2.07% (active).
